PGK inhibitor = inhibitors of T. brucei phosphoglycerate kinase; P07378; PGK/GAPDH coupled, Kinase-Glo luminescence, 60 min; Potency, µM (doses to about 57.5 µM), for inactives: at the top dose activity change, negative = inhibition, most hits filed as inhibitors; 380,000 compounds, 0.043% hits; also: potency is read from the fitted curve at half-maximal effect; % is scaled to controls: 0 for no effect and ±100 for the full control effect; nearly all actives have a fitted effect of over 60% in size
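Luminescent ATP detection (Kinase-Glo Plus) follows a 60-minute room-temperature incubation, with wells lacking PGK as controls. Buffer: 100 mM TEA (pH 7.6), 5 mM MgCl2, 0.01% Tween-20. Coupling enzyme GAPDH (100 nM final) supplies unstable 1,3-BPG in-well.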
PI4K2A block = inhibitors of human PI4K2A | Q9BTU6 | purified PI4K2A, ADP-Glo luminescence, 1 h; active compounds read low | activity change, negative = inhibition, % at 76.9 µM | 420,000 compounds, 0.13% hits; in the data active = activity change below about -50%; inconclusive = mostly about -30% to -49%;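 also: -100% = wells without enzyme as full effect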
Target sequence (Q9BTU6 whole entry, looked up): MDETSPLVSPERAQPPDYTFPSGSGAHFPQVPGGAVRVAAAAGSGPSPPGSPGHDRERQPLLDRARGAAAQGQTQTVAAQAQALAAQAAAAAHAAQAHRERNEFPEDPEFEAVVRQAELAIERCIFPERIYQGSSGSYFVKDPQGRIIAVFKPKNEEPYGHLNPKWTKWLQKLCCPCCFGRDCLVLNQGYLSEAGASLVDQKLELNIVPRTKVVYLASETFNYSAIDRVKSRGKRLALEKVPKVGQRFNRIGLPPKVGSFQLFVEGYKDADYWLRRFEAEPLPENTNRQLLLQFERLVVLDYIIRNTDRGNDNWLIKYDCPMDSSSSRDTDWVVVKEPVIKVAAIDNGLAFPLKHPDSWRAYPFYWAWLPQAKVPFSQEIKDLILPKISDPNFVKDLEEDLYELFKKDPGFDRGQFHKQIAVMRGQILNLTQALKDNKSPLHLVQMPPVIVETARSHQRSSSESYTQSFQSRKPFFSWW
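Compounds are screened against recombinant PI4K2A using PI as substrate and ATP, the latter dispensed at 300 microM. Reactions run one hour at ambient temperature before ADP-Glo detection; full inhibition defined by wells lacking enzyme.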
CCT modulator = changes cytosolic chaperonin activity | 360,000 compounds, 0.3% hits | activity change, % (no concentration beside the values), hits read low | purified chaperonin ATPase assay, HTRF ADP detection, 30 min; in the data active = activity change below about -30%; also: % is scaled to controls: 0 for no effect and ±100 for the full control effect
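TRiC (40 or 20 nM final, by batch activity) in 30 mM Tris pH 7.4, 100 mM KCl, 5 mM MgCl2, 1 mM DTT was treated with compound at 76 uM single dose, then 10 uM ATP, 30 min at 37 °C. ADP was read by HTRF Transcreener.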
GLS inh = glutaminase GLS (human) inhibition | Potency, µM (doses to about 45.5 µM), for inactives: at the top dose activity change, negative = inhibition, usual class: inhibitors | 410,000 compounds, 0.21% hits | GLS enzymatic activity, qHTS titration | O94925 | AID 624170; also: potency is read from the fitted curve at half-maximal effect; % is scaled to controls: 0 for no effect and ±100 for the full control effect
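Read-out is an Amplex red fluorescence increase coupled through glutamate oxidase and HRP, measured before and after 30 min room-temperature incubation. hKGA is in 45 mM KH2PO4 (pH 8.2) with 0.02% Tween-20; glutamine added as 1mM solution.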
PINK1 expr mod = modulators of PINK1 expression; PINK1 immunofluorescence, high-content cytometry, 24 h; Potency, µM (doses to about 76.6 µM), inactives show at the top dose activation (PINK1 increase), hits mostly activators; 410,000 compounds, 0.2% hits; AID 624263; active = well fitted activation curve with a large enough effect; inconclusive = small, poorly fitted or top-dose-only effect; cell line not stated here; also: potency is read from the fitted curve at half-maximal effect; % of control where 0% means no effect; nearly all actives have a fitted effect of over 65% in size
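Fluorescence from anti-PINK1 antibody, together with nuclear and cell stains, was scanned on a laser-scanning cytometer. Before staining, stable-line cells were incubated 24 hours with compounds at 5 concentrations; primary antibody 12 h at 10 degrees C.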
* marks the source's active call; other numbers are inactive results; i = inactive; ? = inconclusive; . = not tested or not shown; [ ] = remark or other dose. An excerpt weighted towards active compounds, which were near 0.78% of everything screened. Unless noted, calls follow the shape of the dose curve; as a rule, active = well fitted curve in the direction sought with a large enough effect; inconclusive = small, poorly fitted or top-dose-only effect, or another doubt; inactive = no such curve, though single readings can be large; an effect the other way counts as inactive or inconclusive.

SMILES	PGK inhibitor	PI4K2A block	CCT modulator	GLS inh	PINK1 expr mod
C/C=C/c1ccc(OCCCCN2CCN(CC)CC2)c(OC)c1	i	3.4	-58.4*	3.5%	-1.7%
Cc1ccc(Nc2ccc3cc(S(=O)(=O)N4CCC(C)CC4)ccc3n2)c(Cl)c1	-1.6%	-1.7	.	-12.7%	-0.8%
COC(=O)c1ccccc1-c1cc(C)cc2c1OC(CNC(=O)c1ccn(C)n1)C2 (centres undefined)	.	.	.	.	0.5%
O=C(CNC(=O)COc1ccccc1)NCc1cccnc1	-0.7%	2.8	-41.4*	2.0%	0.2%
CC(C)=CC(=O)Nc1c(C)cc(C)cc1Cl	-4.5%	2.1	-4.9	-5.2%	5.8%
Cc1cccc(C(=O)OC(C)C(=O)Nc2ccc(S(=O)(=O)N3CCCC3)cc2)c1O (centres undefined)	i	-5.0	-0.1	10.4%	-1.1%
COc1ccc(CC(=O)Nc2nc(C(C)(C)C)cs2)cc1	4.1%	0.2	-67.3*	1.3%	4.2%
COc1ccc(NC(=O)CNC(=O)c2nn(-c3ccc(OC)cc3OC)c(=O)c3ccccc23)c(OC)c1	0.0%	0.0	-55.6*	-1.5%	5.6%
CCn1cc([N+](=O)[O-])c(C(=O)Nc2nc(-c3ccc(C)cc3)c(C)s2)n1	-6.3%	5.4	-1.2	-3.6%	-1.7%
CCOC(=O)N(O)c1ccc(C=Cc2ccccc2)cc1	28.2µM*	4.4	-1.2	-12.2%	-6.1%
O=Cc1ccc(N2CCN(S(=O)(=O)c3ccc4c(c3)CC(=O)N4)CC2)cc1	.	-56.1*	.	-6.6%	0.3%
Cc1cc(C(=O)NCCCn2ccnc2)cs1	-4.1%	0.6	0.5	3.7%	10µM*
CC(=O)N1CCN(S(=O)(=O)c2cccc(C(=O)Nc3ccc(OC(F)F)cc3)c2)CC1	i	-1.9	-38.9*	0.7%	0.9%
O=C1CCCC(O)=C1N=Nc1ccc2c(c1)OCO2	-1.7%	-28.4	0.1	15.7%	0.7%
CCCCCCCNC1=CC(=O)CC(c2ccccc2)C1 (centres undefined)	0.5%	5.4	-1.8	-2.7%	39.8µM*
Cc1nc(NCc2c(C)nn(C)c2Cl)sc1-c1ccn(CC2COc3ccccc3O2)n1 (centres undefined)	.	.	.	.	-0.5%
O=C(NCC1Cc2cc(-c3cncnc3)cc(Cl)c2O1)c1cccc(Cn2cccn2)c1 (centres undefined)	.	.	.	.	-0.1%
O=C(Nc1nc2ccccc2[nH]1)c1cccc(S(=O)(=O)N2CCOCC2)c1	-14.7%	-4.3	-2.6	2.3%	1.8%
Cc1cccc(CN2C(=O)N/C(=C/c3ccc(C)s3)C2=O)c1	1.9%	-0.6	-7.1	10.3%	7.2%
O=C(COC(=O)/C=C/c1cccc(Br)c1)NCc1ccco1	-5.9%	2.3	-4.4	0.5%	1.6%
COc1ccc(O)c(/C=N/NC(=S)Nc2cccc(S(=O)(=O)N(C)C)c2)c1	-3.7%	21.9	-5.0	17.3%	-1.9%
COc1ccccc1C=NN=C(NN=Cc1ccccc1OC)NN=Cc1ccccc1OC	i	-11.3	0.1	15.4%	28.2µM*
CC[n+]1c(/C=C2\C=C(C)CC(C)(C)C2)sc2ccccc21	i	6.4	-0.7	2.1%	12.6µM*
CCOC(=O)N1CCN(C(=O)CCN2C(=O)/C(=C\c3ccc(OC)c(OC)c3)SC2=S)CC1	-2.4%	2.0	-1.9	0.5%	31.6µM*
CCOC(=O)c1cnn(-c2ccc(NS(=O)(=O)c3ccc(Cl)cc3)cc2)c1C(F)(F)F	-5.4%	3.8	-97.7*	?	21.7%
SMILES	PGK inhibitor	PI4K2A block	CCT modulator	GLS inh	PINK1 expr mod
CCOc1ccc(NC(=O)CCC(=O)NNC(=O)COc2ccc(C)cc2Br)cc1	-10.8%	-5.6	-36.4*	4.1%	3.0%
COc1cc(CNc2nc(C)c(-c3ccn(C4Cc5ccccc5C4)n3)s2)cc2c1OCO2	.	.	.	.	5.6%
CCN(Cc1nc(-c2ccccc2)no1)C(=O)c1ccoc1C	i	-1.5	1.2	-4.6%	-0.2%
O=C(Nc1nc2ccccc2[nH]1)c1ccc(F)cc1	-4.2%	-27.6	-3.4	-13.2%	2.7%[38.3 µM]
C(=N\NC1=Nc2cccc3cccc1c23)/c1ccccc1	0.7%	4.1	0.0	-13.5%	5.4%
Cc1cc(C(=O)NNS(=O)(=O)c2cc(C(=O)O)ccc2Cl)c(C)n1-c1ccccc1	-14.4%	3.5	-0.3	20µM*	-0.8%
O=C(COC(=O)/C=C/c1ccccc1)NCc1ccco1	-1.8%	-0.8	-55.6*	-6.6%	1.1%
Cc1cnc(SCc2ccccn2)nc1C1CCCN(C(=O)c2cccc(-c3cccc(F)c3)c2)C1 (centres undefined)	.	.	.	.	2.3%
COc1ccc(/C=C2\SC(=S)N(CCCC(=O)Nc3cc(C)on3)C2=O)cc1OC	i	2.1	-1.4	-3.7%	10µM*
COc1cc(C2c3c([nH]c(=O)[nH]c3=O)Nc3ccc4ccccc4c32)cc(OC)c1OC (centres undefined)	?	-60.1*	-4.5	?	10.8%
CCC1C(=O)NCCN1Cc1ccc2c(c1)CN(Cc1cc(OC)c3c(c1)OCO3)CCO2 (centres undefined)	.	.	.	.	-0.8%
CCOC(=O)N1CCN(C(=S)NC(=O)C2CCCC2)CC1	-1.4%	2.5	-70.6*	8.3%	-0.2%
Cc1cnc(C)c(-c2ccc3c(c2)CC(CNC(=O)Cc2c(C)[nH]c4ccccc24)O3)n1 (centres undefined)	.	.	.	.	-0.9%
CCn1cc([N+](=O)[O-])c(C(=O)Nc2nc(-c3ccc(C)c(C)c3)c(C)s2)n1	-0.8%	3.1	-1.8	-0.3%	2.82µM*
COc1ccc(CCNC(=O)c2cnn(-c3nccc(-c4cccs4)n3)c2C)cc1OC	.	.	.	.	0.6%
CCC(C(=O)OCCN1CCOC(c2ccccc2)C1C)c1ccccc1 (centres undefined)	.	4.0	.	.	.
COc1ccc(N2Cc3cccc(C(=O)N4CCN(C(=O)c5ccco5)CC4)c3C2=O)cc1	-28.9%	-18.8	-0.1	17.8µM*	0.5%
O=C(Nc1ccc(Cl)c(Cl)c1)N1CCCCCC1	-6.2%	7.0	-0.6	-9.8%	6.4%
CCOCCCNC(=O)C(c1ccc(OC)cc1)N(Cc1ccc2c(c1)OCO2)C(=O)c1cnccn1 (centres undefined)	i	-1.9	-64.7*	-9.0%	0.2%
O=c1[nH]c(=O)n([C@H]2CCCO2)cc1F	.	1.6	.	.	.
COc1ccc(-n2nc(C(=O)NCC(=O)NC(C)C)c3ccccc3c2=O)c(OC)c1	i	0.5	-2.8	2.3%	-0.1%
COCCN1CCN(C(=O)c2cnn(-c3nccc(-c4ccco4)n3)c2C2CC2)CC1	.	.	.	.	0.5%
CCOC(=O)Cc1nnc2c(Nc3ccc(Cl)cc3)nc3nonc3n12	-1.1%	-2.3	-1.0	-2.8%	44.7µM*
O=C1CCCN1CCCNC(=S)Nc1ccccc1	-8.6%	0.0	-2.5	-12.3%	1.7%
CC1Cc2ccccc2N1C(=O)CN1C(=O)CN(C)C(=O)c2ccccc21 (centres undefined)	-7.3%	-0.3	-34.7*	12.2%	0.0%

Screening data deposited in PubChem by National Center for Advancing Translational Sciences (NCATS).
